GPR151 ag: activators of human GPR151, primary screen, cell-based, PathHunter beta-arrestin, luminescence; hit rate 1% among 650,000; G-protein coupled receptor 151 (Homo sapiens), Q8TDV0; PathHunter beta-arrestin GPR151 cells; activation, % at 11.2 µM; in the data active = activation above about 4.9%;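 note: 0% = median of compound wells and 100% = cells with positive control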
FBW7 activator: FBW7 E3 ligase activators, primary screen, biochemical, AlphaScreen, human; F-box/WD repeat-containing protein 7 (Homo sapiens), Q969H0; AlphaScreen FBW7–phospho-cyclin E peptide binding, activator screen; normalized activity (activation), % at 26.1 µM; hit rate 0.13% among 650,000; AID 1259310, 2017; in the data active = normalized activity above about 1.9%;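 note: purified mutant Fbw7 with reduced substrate affinity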
TEAD-YAP inh: TEAD-YAP interaction inhibition, primary screen, TEAD-YAP interaction inhibitor project, luminescence, HEK-TIYL cells. AID 1259422, 2018. TEAD-Gal4/YAP UAS-luciferase luminescence. hit rate 1.4% among 640,000. inhibition, % at 9.12 µM; in the data active = inhibition above about 32%;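 note: 0% = median of test compound wells and 100% = reference inhibitor wells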
MITF primary: MITF inhibitors, primary screen, biochemical, AlphaScreen, human; hit rate 0.91% among 650,000; AlphaScreen MITF homodimerization, bead proximity signal; Microphthalmia-associated transcription factor (Homo sapiens), O75030; inhibition, % at 2.6 µM; in the data active = inhibition above about 50%;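 note: 0% = vehicle wells with protein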
Target sequence (O75030 whole entry, looked up): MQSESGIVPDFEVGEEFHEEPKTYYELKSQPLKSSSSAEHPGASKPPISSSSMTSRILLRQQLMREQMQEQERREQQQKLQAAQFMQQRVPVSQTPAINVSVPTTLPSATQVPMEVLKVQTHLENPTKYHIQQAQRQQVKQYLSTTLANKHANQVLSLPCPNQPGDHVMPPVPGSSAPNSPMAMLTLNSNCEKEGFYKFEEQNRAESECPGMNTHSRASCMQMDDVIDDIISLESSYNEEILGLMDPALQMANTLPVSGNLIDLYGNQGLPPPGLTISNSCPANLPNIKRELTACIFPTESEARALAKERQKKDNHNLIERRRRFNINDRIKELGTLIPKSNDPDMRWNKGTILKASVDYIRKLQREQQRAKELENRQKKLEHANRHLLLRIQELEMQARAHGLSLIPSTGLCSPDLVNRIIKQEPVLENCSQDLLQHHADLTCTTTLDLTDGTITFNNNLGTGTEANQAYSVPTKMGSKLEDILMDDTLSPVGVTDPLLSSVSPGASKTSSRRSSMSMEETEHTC
MITF inh conf: MITF inhibitors, retest of hits, confirmation, biochemical, AlphaScreen, triplicate. hit rate 16% among 4,700. AID 1259372, 2018. inhibition, % at 2.6 µM. AlphaScreen MITF homodimerization, biotin/His-MITF beads. shares compounds with MITF primary;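 active = inhibition above a cutoff derived from the DMSO control wells, cut at about 28% in these data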;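 note: 0% = MITF dimer wells with DMSO only; inhibitors lower the bead chemiluminescence by keeping MITF from dimerizing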
AS interf DR: AlphaScreen optical interference compounds, dose response, counter-screen, biochemical, HTS. shares compounds with MITF primary. AlphaScreen optical interference counterscreen, cell-free. IC50, µM. hit rate 6% among 480; call rule not given here
AlphaScreen intf2: AlphaScreen optical interference compounds, counter-screen for MITF inhibitor project, biochemical, triplicate | AID 1259376, 2018 | shares compounds with MITF primary | LysRS AlphaScreen counterscreen, signal interference | inhibition, % at 2.6 µM | hit rate 7.6% among 4,700;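 active = inhibition above a cutoff derived from the DMSO control wells, cut at about 30% in these data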
* hit, by the source's call; . = no result given. The list is not random: actives were taken first. Their share in the collection is about 3.5%.

SMILES	GPR151 ag	FBW7 activator	TEAD-YAP inh	MITF primary	MITF inh conf	AlphaScreen intf2	others
COc1ccc(C(=O)NC(c2ccc(Cl)cc2)c2cc(Cl)c3cccnc3c2O)cc1 (configuration not stated)	-1	0	9	0	.	.
Cc1cc(C(N)=O)c(C)n1CCCn1ccnc1	0	-1	2	76*	15	22
Cc1sc2ncnc(Sc3ccccc3)c2c1C	1	0	-1	-5	.	.
c1ccc(C2CCC(N3CCN(C4CCCCCC4)CC3)CC2)cc1 (configuration not stated)	-1	0	-3	63*	2	15
O=Cc1ccc(OCCCN2CCN(Cc3ccccc3)CC2)cc1	0	0	10	57*	6	10
CC(=O)NCCC(=O)Nc1c(C)cccc1C(C)C	-1	0	-3	-8	.	.
CCN=C1SC(C(=O)NC)CC(=O)N1CC (configuration not stated)	-1	0	0	-11	.	.
CC1=CC(=C2CC(C)(C)N=C2C)C=C(C)C12CC(C)(C)N=C2C (configuration not stated)	0	0	8	1	.	.
Cc1ccc(OCC(=O)Nc2nnc(C)s2)c(C)c1	0	0	2	21	.	.
CC(C(=O)N1CCC[C@@H]2CN(Cc3ccsc3)CC[C@H]21)c1n[nH]c(=O)c2ccccc12 (some centres not stated)	1	0	-4	-2	.	.
COc1ccc(C(=S)N2CCCCC2)cc1OC(=O)CCc1ccccc1	1	0	4	61*	10	15
c1ccc(COc2ccc(OCCCCn3cncn3)cc2)cc1	-2	0	-12	7	.	.
CC(=O)n1c2c(c3ccccc31)OC(N)=C(C#N)C2c1cccc([N+](=O)[O-])c1 (configuration not stated)	0	0	9	58*	7	14
COc1ccccc1/C=N/Nc1cc(N2CCCCC2)nc(C)n1	1	0	6	10	.	.
OCCNc1ccnc(Nc2nccc3ccccc23)n1	0	0	-8	71*	5	37*
O=C(O)C1=CC(=C(c2ccc(O)c(C(=O)O)c2)c2ccc(O)c(C(=O)O)c2)C=CC1=O	2	-1	-8	64*	83*	50*
C=CCc1ccccc1OCCCNCCCOC	3	0	2	65*	5	13
Nc1ncc(-c2ccco2)nc1N1CCC(C(=O)O)CC1	0	0	7	73*	22	12
CC(=O)c1cccc(NC(=O)CSc2nnc(-c3ccoc3C)n2C)c1	0	0	8	4	.	.
Cc1cc(NC2CCCCC2)nc(-c2ccccc2O)n1	-1	1	-3	79*	-16	-8
Clc1ccccc1OCCCCN1CCNCC1	-1	0	-6	54*	-6	-7
NC(=O)NC(=O)CC1S/C(=N/N=C2\CSC(=O)N2)NC1=O (configuration not stated)	-1	0	10	96*	72*	100*
CCN(CC)C(=O)C1CCCN(c2nccc(NCc3cccc(C(F)(F)F)c3)n2)C1 (configuration not stated)	2	0	17	7	.	.
O=C1NC2(CCCC2)Nc2ccccc21	-1	1	-1	-21	.	.
O=C(NCC1COc2ccccc2O1)c1cnc(N2CCN(c3ncccn3)CC2)c2ccccc12 (configuration not stated)	1	0	23	-12	.	.
SMILES	GPR151 ag	FBW7 activator	TEAD-YAP inh	MITF primary	MITF inh conf	AlphaScreen intf2	others
C/C=C/c1ccc(OCCOCCN(C)C)c(OC)c1	-1	0	1	70*	-2	10
O=C(Nc1ccccc1O)c1cccc(S(=O)(=O)N2CCCCC2)c1	0	1	5	14	.	.
O=C(c1cccnc1)N1CCN(Cc2ccccc2C(F)(F)F)CC1	3	0	-1	53*	-1	-3
CCOCC(=O)Nc1ccc(C#N)cc1	-1	0	13	19	.	.
CCC(C)(C)NC(=O)/C=C/c1ccccc1OC	1	0	-6	2	.	.
C=CCc1ccccc1OCCOCCN1CCN(C)CC1	0	0	0	60*	-1	13
CC(=O)C1=C(c2ccccc2)N(C(C)=O)n2cnnc2S1	1	0	16	-5	.	.

High-throughput results (PubChem)
